From PubChem BioAssay
Activity calls are given as the source filed them.

Experiments:
[1] = optical density shifts of acrAB sulA E. coli – strain DRC41, OD650, 48 h, E. coli filamentation inducer project, primary screen (AID 1152); settings: higher = more signal, called active from +8 up or from −8 down;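 also: E. coli MC1000 strain DRC41 lacking acrAB efflux pump and sulA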
[2] = probe aLefty1 binding on compound microarray – biochemical, small-molecule microarray, 635/667 nm fluorescence, primary screen (AID 1153); settings: higher = more signal;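 also: score merges spot fluorescence with signal-to-noise ratio from the scanned slide images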
[3] = plasmodial surface anion channel blockers, osmotic lysis – cell-based, P. falciparum Indochina, OD700, 1 h, primary screen (AID 1154); settings: P. falciparum Indochina infected RBC osmotic lysis, higher = more signal, called active from +8 up or from −8 down
[4] = plasmodial surface anion channel blockers, osmotic lysis – cell-based, P. falciparum Indochina, OD700, 2 h, primary screen (AID 1155);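 also: lysis reports solute entry through the parasite surface anion channel PSAC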; settings: P. falciparum Indochina infected erythrocytes, higher = more signal, called active from +8 up or from −8 down
[5] = changes in parasitized red cell lysis, either direction – P. falciparum Indochina, OD700, 3 h, PSAC antagonist project, primary screen (AID 1156); settings: P. falciparum-infected erythrocytes, osmotic lysis, higher = more signal, called active from +8 up or from −8 down
[6] = plasmodial surface anion channel blockers, osmotic lysis – cell-based, P. falciparum Indochina, OD700, 18 h, primary screen (AID 1157); settings: P. falciparum Indochina infected erythrocytes, osmotic lysis OD700, 18 h; higher = more signal, called active from +8 up or from −8 down
[7] = S6 kinase pathway phospho-S6 level changes – cell-based, A549, cytoblot, luminescence, serum-stimulated, primary screen (AID 1158); settings: 5 h, higher = more signal;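 also: serum-stimulated A549 lung adenocarcinoma cells; signal is phosphorylated S6 detected by cytoblot immunostaining with HRP secondary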
[8] = biological target: NADPH oxidase 2 (Homo sapiens) (UniProt P04839); assay: compounds shifting NOX2 Amplex Red fluorescence – cell-based, HEK293-NOX2, PMA-stimulated, NOX inhibitor project, primary screen (AID 1159); settings: 45 min, higher = more signal, called active from +8 up or from −8 down; also: test concentration not given here
Sequence of NADPH oxidase 2 (Homo sapiens) (P04839 whole entry, looked up): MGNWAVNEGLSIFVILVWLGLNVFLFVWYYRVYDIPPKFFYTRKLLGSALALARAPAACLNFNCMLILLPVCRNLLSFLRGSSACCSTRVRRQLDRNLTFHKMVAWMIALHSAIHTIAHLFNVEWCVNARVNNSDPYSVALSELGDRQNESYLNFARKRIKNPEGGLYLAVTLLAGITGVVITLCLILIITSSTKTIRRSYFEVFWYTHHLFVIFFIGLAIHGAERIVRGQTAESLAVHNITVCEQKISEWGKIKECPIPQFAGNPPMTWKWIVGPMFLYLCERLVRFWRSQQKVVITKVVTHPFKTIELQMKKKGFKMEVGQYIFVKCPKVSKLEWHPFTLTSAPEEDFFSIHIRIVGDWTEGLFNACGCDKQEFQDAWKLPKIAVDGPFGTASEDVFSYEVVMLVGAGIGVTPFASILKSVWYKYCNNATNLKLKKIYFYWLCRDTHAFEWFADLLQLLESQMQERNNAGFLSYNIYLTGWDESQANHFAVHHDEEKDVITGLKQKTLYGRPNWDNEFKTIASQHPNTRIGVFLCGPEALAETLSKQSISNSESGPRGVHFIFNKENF

[9] = biological target: NADPH oxidase 4 (Homo sapiens) (UniProt Q9NPH5); assay: compounds shifting NOX4 Amplex Red fluorescence – cell-based, HEK293-NOX4, tetracycline-induced, NOX inhibitor project, primary screen (AID 1160); settings: HEK293-NOX4, Amplex Red H2O2 fluorescence, 45 min; higher = more signal, called active from +8 up or from −8 down
Sequence of NADPH oxidase 4 (Homo sapiens) (Q9NPH5 whole entry, looked up): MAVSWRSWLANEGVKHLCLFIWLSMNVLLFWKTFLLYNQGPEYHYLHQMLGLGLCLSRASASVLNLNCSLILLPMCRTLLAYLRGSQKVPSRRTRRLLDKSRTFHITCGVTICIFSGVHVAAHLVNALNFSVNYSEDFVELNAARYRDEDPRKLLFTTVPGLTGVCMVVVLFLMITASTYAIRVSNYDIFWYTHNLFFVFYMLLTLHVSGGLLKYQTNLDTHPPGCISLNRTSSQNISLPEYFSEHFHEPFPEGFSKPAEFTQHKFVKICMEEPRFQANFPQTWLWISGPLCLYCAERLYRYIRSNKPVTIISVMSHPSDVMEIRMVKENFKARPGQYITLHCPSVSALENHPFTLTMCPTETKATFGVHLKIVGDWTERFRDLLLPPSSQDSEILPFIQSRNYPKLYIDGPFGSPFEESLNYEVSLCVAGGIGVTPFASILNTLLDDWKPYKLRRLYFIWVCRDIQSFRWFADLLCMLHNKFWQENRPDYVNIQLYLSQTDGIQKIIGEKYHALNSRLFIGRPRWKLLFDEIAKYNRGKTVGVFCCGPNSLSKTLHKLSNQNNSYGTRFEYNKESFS

[10] = biological target: NADPH oxidase 5 (Homo sapiens) (UniProt Q96PH1); assay: compounds shifting NOX5 Amplex Red fluorescence – cell-based, HEK293-NOX5, NOX inhibitor project, primary screen (AID 1161); settings: HEK293-NOX5, ionomycin, 45 min, higher = more signal
Sequence of NADPH oxidase 5 (Homo sapiens) (Q96PH1 whole entry, looked up): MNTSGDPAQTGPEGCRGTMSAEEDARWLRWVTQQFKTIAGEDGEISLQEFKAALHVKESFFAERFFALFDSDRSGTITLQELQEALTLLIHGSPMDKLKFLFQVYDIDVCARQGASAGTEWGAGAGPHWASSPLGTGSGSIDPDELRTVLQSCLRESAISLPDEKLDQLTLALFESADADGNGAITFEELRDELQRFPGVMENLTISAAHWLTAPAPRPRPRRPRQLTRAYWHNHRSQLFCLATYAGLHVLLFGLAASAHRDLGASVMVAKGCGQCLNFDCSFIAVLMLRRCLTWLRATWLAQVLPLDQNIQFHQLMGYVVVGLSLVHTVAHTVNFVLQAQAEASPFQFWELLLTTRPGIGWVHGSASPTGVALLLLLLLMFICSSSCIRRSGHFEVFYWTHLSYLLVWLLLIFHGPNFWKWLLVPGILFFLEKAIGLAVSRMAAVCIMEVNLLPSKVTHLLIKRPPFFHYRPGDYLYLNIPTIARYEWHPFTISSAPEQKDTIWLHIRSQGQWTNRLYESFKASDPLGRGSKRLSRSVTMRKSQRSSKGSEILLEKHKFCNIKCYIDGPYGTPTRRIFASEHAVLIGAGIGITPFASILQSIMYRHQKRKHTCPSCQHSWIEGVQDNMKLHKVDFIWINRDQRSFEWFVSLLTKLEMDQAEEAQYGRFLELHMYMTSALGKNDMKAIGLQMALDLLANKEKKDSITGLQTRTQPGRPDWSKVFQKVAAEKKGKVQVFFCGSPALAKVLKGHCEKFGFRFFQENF

[11] = compound effects on lung adenocarcinoma cell viability – A549, calcein-AM fluorescence, 48 h, basal, profiling panel (AID 1162); settings: higher = more signal; also: test concentration not given here
[12] = compound effects on differentiated 3T3-L1 adipocyte viability – cell-based, 3T3-L1 adipocytes, calcein-AM fluorescence, 48 h, basal, profiling panel (AID 1163); settings: 3T3-L1 adipocytes viability, higher = more signal; also: test concentration not given here
[13] = compound effects on hepatocellular carcinoma cell viability – HepG2, calcein-AM fluorescence, 48 h, basal, profiling panel (AID 1164); settings: higher = more signal; also: test concentration not given here
[14] = compound effects on multiple myeloma cell viability – MM1S, calcein-AM fluorescence, 48 h, basal, profiling panel (AID 1165); settings: higher = more signal;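 also: viability of MM1S multiple myeloma cells under basal unstimulated conditions; test concentration not given here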
[15] = calcein-AM signal in unstimulated myeloma cells – cell-based, calcein-AM fluorescence, 48 h, PK04 Diversity Set, profiling panel (AID 1166); settings: RPMI8226 myeloma viability, higher = more signal;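 also: cells grown under basal conditions without added stimulus; test concentration not given here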
[16] = JC-1 mitochondrial signal, unstimulated HepG2 cells – cell-based, JC-1 fluorescence, 24 h, 100 nL compound, profiling panel (AID 1167); settings: HepG2 mitochondrial potential, higher = more signal; also: test concentration not given here
[17] = JC-1 mitochondrial signal, unstimulated adipocytes – cell-based, JC-1 fluorescence, 3T3-L1 adipocytes, 24 h, 100 nL compound, profiling panel (AID 1168); settings: JC-1 mitochondrial fluorescence, higher = more signal, called active from +8 up or from −8 down; also: test concentration not given here
[18] = JC-1 mitochondrial signal, unstimulated myeloma cells – cell-based, JC-1 fluorescence, RPMI8226, 24 h, 100 nL compound, profiling panel (AID 1169); settings: JC-1 mitochondrial potential fluorescence, higher = more signal; also: test concentration not given here
[19] = JC-1 mitochondrial signal, unstimulated MM1S myeloma – cell-based, JC-1 fluorescence, 24 h, 100 nL compound, profiling panel (AID 1170); settings: MM1S mitochondrial potential, higher = more signal; also: test concentration not given here
[20] = resazurin metabolic signal in A549 cells – cell-based, resazurin fluorescence, 24 h, PK04 Diversity Set, profiling panel (AID 1171); settings: A549 viability, higher = more signal, called active from +8 up or from −8 down; also: test concentration not given here

Structure (SMILES)	z-score [1]	composite z-score [2]	z-score [3]	z-score [4]	z-score [5]	z-score [6]	z-score [7]	z-score [8]	z-score [9]	z-score [10]	z-score [11]	z-score [12]	z-score [13]	z-score [14]	z-score [15]	z-score [16]	z-score [17]	z-score [18]	z-score [19]	z-score [20]
C[N+](C)(C)CCCC[C@@H]1NC(=O)[C@H]2C[C@@H](C(=O)NCCCCCNC(=O)CS)[C@@H](c3ccc(O)cc3)N2C1=O	1.65 (inactive)	-0.0162	0.105 (inactive)	-0.38 (inactive)	-0.364 (inactive)	-2.52 (inactive)	1.46	0.236 (inactive)	0.335 (inactive)	1.52	0.809	-0.464	0.664	0.949	-1.51	1.45	-0.0341 (inactive)	0.287	-0.013	-0.567 (inactive)
COCCOC(=O)N1C(=O)[C@@]2(c3cc(C#CCCO)ccc31)[C@H](C(=O)N1CCN(c3ncccn3)CC1)[C@H]1C(=O)O[C@H](c3ccccc3)[C@H](c3ccccc3)N1[C@@H]2c1ccc(O)cc1	1.35 (inactive)	-0.36	1.78 (inactive)	0.133 (inactive)	1.21 (inactive)	0.684 (inactive)	0.188	1.69 (inactive)	1.21 (inactive)	1.29	1.61	0.222	1.54	0.14	0.0881	-0.141	0.339 (inactive)	-0.614	-1.07	0.249 (inactive)
CN(C)CCCNC(=O)[C@@H]1c2ccccc2C(=O)N(C2Cc3ccccc3C2)[C@H]1c1ccc(CO)cc1	0.776 (inactive)	-0.765	3.98 (inactive)	0.517 (inactive)	1.79 (inactive)	0.281 (inactive)	-0.421	0.498 (inactive)	1.25 (inactive)	0.545	1.61	0.121	1.99	-0.233	-1.28	3.81	0.571 (inactive)	-0.066	-0.311	0.267 (inactive)
C=CC[C@]1(C(=O)N(C)C)COC(c2ccc(OCCCO)cc2)=N1	-2.4 (inactive)	0.0087	8.04 (active)	0.627 (inactive)	2.32 (inactive)	0.0256 (inactive)	0.116	-0.898 (inactive)	-0.581 (inactive)	-2.06	0.345	0.911	-0.8	-0.424	0.304	-1.26	-0.133 (inactive)	-0.676	1.23	-0.497 (inactive)
COC(=O)[C@@]1(Cc2ccccc2)[C@H]2c3cc(C(=O)N4CCCC4)n(Cc4ccc(C(F)(F)F)nc4)c3C[C@H]2CN1C(=O)c1ccccc1	-1.31 (inactive)	0.689	2.24 (inactive)	0.145 (inactive)	1.45 (inactive)	0.444 (inactive)	-0.467	0.262 (inactive)	0.396 (inactive)	-3.03	-0.567	1.88	-0.499	-0.331	-1.59	1.5	-0.657 (inactive)	-0.561	-0.796	0.263 (inactive)
CC(C)(C)OC(=O)CC[C@]1(C(=O)N2CCOCC2)N=C(c2ccc(OCCCO)cc2)O[C@H]1c1ccccc1CN=[N+]=[N-]	-0.47 (inactive)	0.705	13.9 (active)	1.71 (inactive)	1.05 (inactive)	0.421 (inactive)	0.705	-1.34 (inactive)	0.181 (inactive)	-0.476	-0.385	0.0723	0.209	-0.411	-0.563	0.432	-0.0219 (inactive)	-0.166	-0.324	0.734 (inactive)
CC(C)N1CC=CC23O[C@@H]4C=CCCOC(=O)C4[C@H]2C(=O)N(CCCCCO)[C@@H]3C1=O (stereo not given in full)	0.952 (inactive)	-0.0186	1.42 (inactive)	0.261 (inactive)	2.21 (inactive)	0.455 (inactive)	1.35	1.42 (inactive)	0.356 (inactive)	1.48	-0.211	-0.288	1.28	1.57	1.7	0.77	1.19 (inactive)	0.0326	-1.08	0.846 (inactive)
CCCCC(O)C1C=CC2C(=O)NC(=O)C2N1Nc1ccccn1 (stereo not given)	-2.16 (inactive)	0.235	-0.162 (inactive)	0.387 (inactive)	-0.343 (inactive)	0.483 (inactive)	-1.11	-1.48 (inactive)	-2.5 (inactive)	-2.17	-0.795	-0.291	1.18	0.106	0.0087	-1.68	-0.285 (inactive)	0.617	-0.00704	-0.751 (inactive)
CN(C)CCCC[C@@H]1NC(=O)[C@H]2C[C@@H](C(=O)NCc3ccc(F)cc3)[C@@H](c3ccc(O)cc3)N2C1=O	0.104 (inactive)	0.364	1.2 (inactive)	-0.0251 (inactive)	-6.5 (inactive)	0.153 (inactive)	-0.449	0.0836 (inactive)	0.799 (inactive)	0.195	0.334	0.0359	-0.372	-0.0511	-0.23	1.28	-0.365 (inactive)	-0.152	0.195	0.377 (inactive)
